Source: PubChem (National Center for Advancing Translational Sciences (NCATS))
GLP1R ag: qHTS of GLP-1 Receptor Agonists. HEK293 GLP-1R CRE-luciferase, luminescence, 4-6 h; cells express a hypersensitive GLP-1R form. Potency, µM (doses to about 45.6 µM), without a hit: top-dose activation, hits mostly activators. 380,000 tested, 0.007% active; further: % of control where 0% means no effect
GLP-1R inv ag: qHTS of GLP-1 Receptor Inverse Agonists (Inhibition Mode); Glucagon-like peptide 1 receptor (Homo sapiens), P43220; AID 624417, 2012; HEK293 GLP-1R CRE-luciferase, luminescence, 24 h; GLP-1R form is constitutively active; 410,000 tested, 1.6% active; Potency, µM (highest dose often 38.3 µM), for the others: at the top dose activity change, negative = inhibition, actives largely listed as inhibitors; further: on the % scale 0 is the no-effect control and ±100 the full control effect; nearly all actives have a fitted effect of over 55% in size
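qHTS in 1536-well format: reporter HEK293 cells expressing constitutive GLP-1R activity in DMEM + 10% Nu serum, 24 hr with compounds at 37 deg C, luminescence read after 12 min with detection reagent.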
TrxR1 substrate: qHTS Assay for Substrates of Mammalian Selenoprotein Thioredoxin Reductase 1 (TrxR1): qHTS; Thioredoxin reductase 1, cytoplasmic (Rattus norvegicus), O89049; purified TrxR1 substrate turnover, NADPH consumption readout; Potency, µM (doses to about 114 µM), inactives show at the top dose activity change, negative = substrate turnover; 390,000 tested, 0.01% active; further: on the % scale 0 is the no-effect control and ±100 the full control effect; nearly all actives have a fitted effect of over 50% in size
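Rat TrxR1, dispensed at 90 nM, was prereduced with 400 uM NADPH (final) for 5 min at ~22 deg C, then incubated with compound 15 min before 400 uM selenite. A first-read NADPH fluorescence drop versus no-compound background flagged substrates.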
HEK293 tox: qHTS of GLP-1 Receptor Inverse Agonists: Cytotox Screen; HEK293 cAMP-luciferase reporter cells, luminescence, 24 h; 410,000 tested, 0.13% active; Potency, µM (titrated, usually from 38.3 µM), for inactives: at the top dose activity change, negative = inhibition, actives largely listed as inhibitors;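 further: loss of luciferase light is scored as toxicity; on the % scale 0 is the no-effect control and ±100 the full control effect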
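Quantitative HTS format, 1536 wells, 200 cells/uL seeded. Compounds: 23 nL, 24 h, 37 °C. Detection: luciferase reagent, luminescence at 12 min RT; decreased signal taken as cytotoxic.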
IDH1 R132H inh: qHTS for Inhibitors of mutant isocitrate dehydrogenase 1 (IDH1): qHTS; Isocitrate dehydrogenase [NADP] cytoplasmic (Homo sapiens), O75874; IDH1-R132H enzyme, NADPH consumption, diaphorase/resazurin fluorescence; Potency, µM (titrated, usually from 76.6 µM), inactives show at the top dose activity change, negative = inhibition, hits mostly inhibitors; 390,000 tested, 0.093% active; AID 602179, 2012; further: on the % scale 0 is the no-effect control and ±100 the full control effect; nearly all actives have a fitted effect of over 65% in size
Target sequence (O75874 whole entry R132H, stated change not applied): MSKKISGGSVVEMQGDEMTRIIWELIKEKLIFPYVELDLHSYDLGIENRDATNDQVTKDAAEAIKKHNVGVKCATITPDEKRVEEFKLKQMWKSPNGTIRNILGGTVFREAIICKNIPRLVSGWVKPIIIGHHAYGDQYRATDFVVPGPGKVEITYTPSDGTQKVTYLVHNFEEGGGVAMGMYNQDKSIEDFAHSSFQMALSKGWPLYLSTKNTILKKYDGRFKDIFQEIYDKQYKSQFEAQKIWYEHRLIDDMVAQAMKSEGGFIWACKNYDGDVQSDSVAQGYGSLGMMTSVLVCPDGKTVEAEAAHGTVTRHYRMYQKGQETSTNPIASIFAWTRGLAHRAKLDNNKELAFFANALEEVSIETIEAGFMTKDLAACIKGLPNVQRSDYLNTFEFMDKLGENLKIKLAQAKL
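IDH1-R132H (0.5 ug/mL dispensed) in pH 7.5 Tris buffer was preincubated 30 min with compound, then given a substrate mix of 0.016 mM NADPH and 2 mM alpha-KG for 80 min at room temperature; remaining NADPH was read by diaphorase/resazurin fluorescence.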
rTrxR1 inhibitor: qHTS Assay for Inhibitors of Mammalian Selenoprotein Thioredoxin Reductase 1 (TrxR1): qHTS. Thioredoxin reductase 1, cytoplasmic (Rattus norvegicus), O89049. recombinant rTrxR1, NADPH fluorescence consumption, selenite substrate. Potency, µM (highest dose often 114 µM), without a hit: at the highest dose activity change, negative = inhibition, hits mostly inhibitors. 390,000 tested, 1% active. AID 588453, 2011; further: on the % scale 0 is the no-effect control and ±100 the full control effect; nearly all actives have a fitted effect of over 65% in size
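Rat TrxR1 (90 nM in the dispensed reagent) was pre-reduced with 400 uM NADPH for 5 min at room temperature, then incubated with compound for 15 min. After 400 uM selenite was added, NADPH fluorescence (Ex 340/Em 450 nm) was followed for 8 min.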
The depositor's hits bear a star; ? = inconclusive; · = not tested or not shown; [ ] = another dose, or the depositor's remark. Sampled rows, rich in hits. Any-hit rate of the full collection: about 2.7%. The call rests on the fitted dose curve; in most records, active means well fitted curve in the direction sought with a large enough effect; inconclusive means small, poorly fitted or top-dose-only effect, or another doubt; inactive means no such curve, though single readings can be large; an effect the other way counts as inactive or inconclusive. Potency means the concentration at half of the fitted maximal effect.

SMILES | GLP1R ag | GLP-1R inv ag | TrxR1 substrate | HEK293 tox | IDH1 R132H inh | rTrxR1 inhibitor
Cc1ccc2nc3c(cc2c1)CN(Cc1ccco1)C(=NCC1CCCO1)S3 (configuration not stated) | -2% | 2.2µM* | -6% | -11% | 1% | -35%
CCCCCCSc1ccc([C@H]2N[C@@](C)(C(=O)OC)[C@H]3C(=O)N(CC)C(=O)[C@@H]23)cc1 | 25% | 10µM* | -2% | 0% | 3% | 7%
CCCCCC(=O)N1C[C@@H](O)[C@H](n2cc(COC(=O)c3ccccc3)nn2)C[C@@H]1c1ccc(C)cc1 | 10% | -12% | · | 3% | -11% | ·
C=CC[C@H](CC(=O)N(CCO)Cc1ccccc1)C(=O)N[C@H](C)COC(=O)[C@@H](CC=C)Cc1ccc(F)cc1 | 11% | 11µM* | -5% | 3% | -3% | 3%
O=S(=O)(c1cccs1)N1CN(Cc2cccs2)c2nc3ccccc3nc21 | 6% | 10µM* | 0% | -2% | 15% | -12%
Cc1cc(/C=N/NC(N)=S)c(C)n1-c1ccc(Cl)c(Cl)c1 | 8% | ? | 6%[57.1 µM] | 3.2µM* | -20% | 14%[57.1 µM]
CC(C)NC(=NCc1ccc(Cl)cc1Cl)Nc1ccccc1 | -6% | 7.9µM* | -1% | -14% | 2% | 18%
CC(=O)Oc1c2occc2cc2ccc(=O)oc12 | -5% | 14% | -4% | 5% | 2% | -20%
Cc1c(Cl)cccc1NC(=O)CSc1ncnc2c1cnn2CCc1ccccc1 | 9% | ? | -9% | -13% | 5% | -6%
Fc1ccc(C(NCCc2ccc(Cl)cc2)c2nnc(-c3ccccc3Cl)o2)cc1 (configuration not stated) | · | ? | 3% | 7% | 26% | 17%
CNCC(=O)NC(CCCN=C(N)N)C(=O)NC(C(=O)NC(Cc1ccc(O)cc1)C(=O)NC(C(=O)NC(Cc1cnc[nH]1)C(=O)N1CCCC1C(=O)NC(C)C(=O)O)C(C)C)C(C)C (configuration not stated) | 3% | · | · | · | · | ·
COc1cc(Br)ccc1C1CC(=O)C(C)C(c2ccc(Br)cc2OC)N1 (configuration not stated) | 11% | 10µM* | 3% | 3% | 14% | 25%
CC(C)n1ncc2c(C(=O)NCCOc3ccccc3F)cc(C3CC3)nc21 | 23% | ? | 8% | -11% | 8% | 9%
Cc1ccc(C)c(Cn2nnc(C(=O)NCc3ccccc3)c2N)c1 | · | -4% | 5% | -1% | 6% | 27%
CC(C)CCNC(=O)CCS(=O)(=O)c1cccc2nonc12 | 4% | -1% | -3% | -12% | 2% | 56µM*
CC(C)(c1ccc(O)c([N+](=O)[O-])c1)c1ccc(O)c([N+](=O)[O-])c1 | 8% | -42% | -9% | -33% | 6% | -20%
CO/N=C(\Cn1ncc(N2CCCC2)c(Br)c1=O)c1ccc(Cl)cc1 | 13% | 11µM* | 9%[57.1 µM] | -18% | 1% | 15%[57.1 µM]
O=C(Cn1c(=O)n(-c2ccc(Cl)cc2)c(=O)c2c3c(sc21)CCCCC3)Nc1cccc(Cl)c1 | -1% | -15% | 6% | -5% | 8% | 21%
Cn1c(Cl)cnc1C1CC(=O)c2cc(Cl)ccc2O1 (configuration not stated) | -4% | 3.5µM* | -4% | 7.9µM* | 2% | -29%
Nc1c(C(=O)Nc2ccc(Cl)c(C(F)(F)F)c2)sc2nc(-c3ccncc3)ccc12 | · | 3% | 10% | 6% | 43% | 5%
COCc1cc(S(=O)c2ccc(Cl)cc2)nc(C)n1 (configuration not stated) | -6% | ? | 0% | ? | 4% | 14µM*
